Laboratory results as given in PubChem BioAssay (NCATS).
Results filed as inconclusive are left out. Active and inactive are the calls of the source. Unless noted, the call rests on the fitted dose curve; in most records, active means well fitted curve in the direction sought with a large enough effect; inconclusive means small, poorly fitted or top-dose-only effect, or another doubt; inactive means no such curve, though single readings can be large; an effect the other way counts as inactive or inconclusive.

Tests used:
[1] = P-glycoprotein substrates identified in KB-8-5-11 adenocarcinoma cell line, qHTS therapeutic library screen (AID 1346987); further: series mostly up to about 44 µM; on the % scale 0 is the no-effect control and ±100 the full control effect; nearly all actives have a fitted effect of over 65% in size
Outline: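 Luminescence from CellTiter-Glo, read 5 min after addition, quantified survival of KB-8-5-11 (P-gp-overexpressing) cells exposed to compounds for 72 h. AC50 was derived from concentration-response curves.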

[2] = NS1 protein of Zika virus - qHTS assay to identify small molecule inhibitors in human HEK 293 cells (AID 1347053);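 further: series mostly up to about 46 µM; plate controls were infected untreated cells for no effect and uninfected cells for full effect; nearly all actives have a fitted effect of over 55% in size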
Outline: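 In this cell-based screen, HEK 293 cultures received compound for one hour before Zika MR766 at MOI = 0.5. NS1 was quantified 24 hours later by TR-FRET, normalized to virus-free wells and infected wells.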

[3] = qHTS of pediatric cancer cell lines to identify multiple opportunities for drug repurposing: Primary screen for TC32 cells (AID 1347089); further: on the % scale 0 is the no-effect control and ±100 the full control effect; nearly all actives have a fitted effect of over 60% in size
Outline: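 Luminescent CellTiter-Glo read-out of metabolically active TC32 cells after 48 h compound exposure. Primary: MIPE 11-point, 0.78 nM–46 µM; NPC 8-point, 0.59 nM–46 µM. Confirmatory: 11-point dilutions.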

[4] = qHTS of pediatric cancer cell lines to identify multiple opportunities for drug repurposing: Primary screen for DAOY cells (AID 1347090);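 further: series mostly up to about 46 µM; plate controls were DMSO for no effect and bortezomib for full effect; nearly all actives have a fitted effect of over 55% in size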
Outline: (§1)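 Eight- or eleven-point concentration series, 48 h treatment at 37 degrees C in growth media; readout CellTiter-Glo luminescence. Potency and efficacy were taken from the concentration-response curves.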

[5] = qHTS of pediatric cancer cell lines to identify multiple opportunities for drug repurposing: Primary screen for SJ-GBM2 cells (AID 1347091);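 further: plate controls were DMSO neutral control for no effect and bortezomib for full effect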
Outline: as §1

[6] = qHTS of pediatric cancer cell lines to identify multiple opportunities for drug repurposing: Primary screen for A673 cells (AID 1347092); further: on the % scale 0 is the no-effect control and ±100 the full control effect; nearly all actives have a fitted effect of over 45% in size
Outline: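 A673 cells (500-1,000 cells/well in growth media) were pre-incubated 5 h at 37 degrees C, then exposed to compounds for 48 h. Viability was read as CellTiter-Glo luminescence; concentration-response curves came directly from the primary screen.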

[7] = qHTS of pediatric cancer cell lines to identify multiple opportunities for drug repurposing: Primary screen for SK-N-MC cells (AID 1347093);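 further: series mostly up to about 46 µM; plate controls were DMSO neutral control for no effect and bortezomib for full effect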
Outline: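 Metabolically active cells were quantified by ATP-dependent luminescence (CellTiter-Glo, 15 min at room temperature) following 48 h treatment. Cells had been plated at 500-1,000 per well and settled for 5 h beforehand.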

[8] = qHTS of pediatric cancer cell lines to identify multiple opportunities for drug repurposing: Primary screen for BT-37 cells (AID 1347094);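 further: series mostly up to about 57 µM; plate controls were DMSO for no effect and bortezomib for full effect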
Outline: (§2)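 500-1,000 cells/well; 5 h pre-incubation 37 °C/5% CO2; compound pinned; 48 h; CellTiter-Glo, 15 min RT; luminescence. MIPE 11-pt from 0.78 nM, NPC 8-pt from 0.59 nM final. Bortezomib 2.3 µM final as positive control.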

[9] = qHTS of pediatric cancer cell lines to identify multiple opportunities for drug repurposing: Primary screen for NB-EBc1 cells (AID 1347095);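 further: plate controls were DMSO neutral control for no effect and bortezomib for full effect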
Outline: as §2

[10] = qHTS of pediatric cancer cell lines to identify multiple opportunities for drug repurposing: Primary screen for U-2 OS cells (AID 1347096);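 further: plate controls were DMSO wells for no effect and bortezomib positive control wells for full effect; nearly all actives have a fitted effect of over 50% in size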
Outline: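 Cells (500-1,000/well) in growth media were settled 5 h at 37 degrees C, then given compounds for 48 h. Viability was read as CellTiter-Glo luminescence. Primary runs used MIPE at 11 points (0.78 nM-46 µM) and NPC at 8 points (0.59 nM-46 µM); follow-ups used 11 points.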

[11] = qHTS of pediatric cancer cell lines to identify multiple opportunities for drug repurposing: Primary screen for Saos-2 cells (AID 1347097); further: on the % scale 0 is the no-effect control and ±100 the full control effect; nearly all actives have a fitted effect of over 40% in size
Outline: as §2

[12] = qHTS of pediatric cancer cell lines to identify multiple opportunities for drug repurposing: Primary screen for SK-N-SH cells (AID 1347098);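 further: DMSO served as neutral control and bortezomib at 2.3 µM as positive control; on the % scale 0 is the no-effect control and ±100 the full control effect; nearly all actives have a fitted effect of over 65% in size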
Outline: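 Cells (500-1,000/well) rested 5 h, then received compounds for 48 h; metabolically active cells were measured by CellTiter-Glo luminescence. Final concentrations spanned up to 46 µM (MIPE, 11-point) or 0.59 nM-46 µM (NPC, 8-point) in primary screens, 11-point in follow-ups.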

[13] = qHTS of pediatric cancer cell lines to identify multiple opportunities for drug repurposing: Primary screen for NB1643 cells (AID 1347099);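 further: plate controls were DMSO neutral control for no effect and bortezomib positive control for full effect; nearly all actives have a fitted effect of over 50% in size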
Outline: as §2

[14] = biological target: T1, Tyrosine-protein phosphatase non-receptor type substrate 1 (Homo sapiens) + Leukocyte surface antigen CD47 (Homo sapiens) (UniProt P78324+Q08722); assay: CD47-SIRPalpha protein protein interaction - LANCE assay qHTS validation (AID 1347057; active means well fitted curve in the direction sought with a large enough effect in the signal ratio, with a control signal flat, not every such curve was filed as active; the % refers to the signal ratio; further: series mostly up to about 38 µM; 0% is about no effect)
T1 sequence (P78324 whole entry, looked up, the tested form may be a part): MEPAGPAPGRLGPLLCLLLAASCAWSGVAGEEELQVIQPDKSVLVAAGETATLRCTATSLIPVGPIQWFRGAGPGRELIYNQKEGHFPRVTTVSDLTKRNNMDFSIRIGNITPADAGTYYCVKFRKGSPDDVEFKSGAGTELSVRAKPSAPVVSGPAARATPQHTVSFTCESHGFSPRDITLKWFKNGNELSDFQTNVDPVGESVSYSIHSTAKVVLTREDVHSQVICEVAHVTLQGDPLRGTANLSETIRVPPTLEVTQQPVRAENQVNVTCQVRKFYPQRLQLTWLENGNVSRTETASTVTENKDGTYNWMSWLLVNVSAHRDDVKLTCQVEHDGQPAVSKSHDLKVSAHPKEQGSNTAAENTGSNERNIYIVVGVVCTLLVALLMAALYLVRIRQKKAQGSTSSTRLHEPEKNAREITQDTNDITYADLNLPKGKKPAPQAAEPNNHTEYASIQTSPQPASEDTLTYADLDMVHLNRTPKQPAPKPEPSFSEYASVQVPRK
T1 sequence (Q08722 whole entry, looked up, the tested form may be a part): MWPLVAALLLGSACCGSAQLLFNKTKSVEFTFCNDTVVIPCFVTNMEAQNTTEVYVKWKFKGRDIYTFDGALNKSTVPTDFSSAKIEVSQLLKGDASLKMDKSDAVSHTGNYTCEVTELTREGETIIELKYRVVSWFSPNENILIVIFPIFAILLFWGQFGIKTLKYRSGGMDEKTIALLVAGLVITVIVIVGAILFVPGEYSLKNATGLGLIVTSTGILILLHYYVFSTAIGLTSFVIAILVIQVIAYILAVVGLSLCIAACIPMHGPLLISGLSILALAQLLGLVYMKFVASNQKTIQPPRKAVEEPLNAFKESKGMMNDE
Outline: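 Inhibition of soluble CD47/SIRPalpha ectodomain association by titrated compounds, measured as 665/615 nm time-resolved FRET ratio after sequential 30 min room-temperature incubations.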

[15] = biological target: T1, Tyrosine-protein phosphatase non-receptor type substrate 1 (Homo sapiens) + Leukocyte surface antigen CD47 (Homo sapiens); assay: CD47-SIRPalpha protein protein interaction - HTRF assay qHTS validation (AID 1347058; active means well fitted curve in the direction sought with a large enough effect in the signal ratio, not every such curve was filed as active; the % refers to the signal ratio; further: series mostly up to about 38 µM; 0% is about no effect)
Outline: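 Soluble extracellular domains (6His-CD47, Avi-tag-biotinylated SIRPalpha) in PBS pH 7.4 with 0.05% IGEPAL CA-630. Compounds were preincubated 30 min at RT with CD47 and anti-His-Eu, then SIRPalpha and SAV-XL665 were added. TR-FRET 665/615 ratio.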

[16] = biological target: T1, Tyrosine-protein phosphatase non-receptor type substrate 1 (Homo sapiens) + Leukocyte surface antigen CD47 (Homo sapiens); assay: CD47-SIRPalpha protein protein interaction - Alpha assay qHTS validation (AID 1347059);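 further: bead proximity luminescence from CD47 binding SIRPalpha after compound preincubation with SIRPalpha; on the % scale 0 is the no-effect control and ±100 the full control effect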
Outline: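 In PBS (pH 7.4) with 0.05% IGEPAL CA-630, compound is preincubated with biotin-Avi-SIRPalpha ectodomain before His-CD47 ectodomain and affinity beads are added. Light-protected room-temperature incubations; AlphaScreen readout.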

Nc1ccc(O)c(C(=O)O)c1
inactive: Potency [1] | Potency [2] | Potency [3] | Potency [4] | Potency [5] | Potency [6] | Potency [7] | Potency [8] | Potency [9] | Potency [10] | Potency [11] | Potency [12] | Potency [13]

O=[N+]([O-])c1ccc(CNc2nc(NCc3cccc(C(F)(F)F)c3)nc3nc[nH]c23)cc1
inactive: Potency [1] | Potency [2] | Potency [14] | outcome [15] | Potency [16]

NCCO
inactive: Potency [1] | Potency [2] | Potency [3] | Potency [4] | Potency [5] | Potency [6] | Potency [7] | Potency [8] | Potency [9] | Potency [10]

N=C(N)N
inactive: Potency [1] | Potency [2] | Potency [3] | Potency [4] | Potency [5] | Potency [6] | Potency [7] | Potency [8] | Potency [9] | Potency [10] | Potency [11] | Potency [12] | Potency [13]

CCNc1nc2c(ncn2[C@H]2C[C@H](O)[C@@H](CO)O2)c(=O)[nH]1
inactive: Potency [1] | Potency [2] | Potency [14] | outcome [15] | Potency [16]

O=C(O)c1ccccc1Nc1cccc(C(F)(F)F)c1
inactive: Potency [1] | Potency [2] | Potency [3] | Potency [4] | Potency [5] | Potency [6] | Potency [8] | Potency [9] | Potency [10] | Potency [11] | Potency [12] | Potency [13]

CN(C)[C@@H]1C(=O)C(C(=O)NCN2CCCC2)=C(O)[C@@]2(O)C(=O)C3=C(O)c4c(O)cccc4[C@@](C)(O)C3C[C@@H]12 (stereo not given in full)
inactive: Potency [1] | Potency [2] | Potency [3] | Potency [4] | Potency [5] | Potency [6] | Potency [7] | Potency [8] | Potency [9] | Potency [10] | Potency [11] | Potency [12] | Potency [13]

CO[C@@]1(NC(=O)Cc2cccs2)C(=O)N2C(C(=O)O)=C(COC(N)=O)CS[C@@H]21
inactive: Potency [1] | Potency [2] | Potency [3] | Potency [4] | Potency [5] | Potency [6] | Potency [7] | Potency [8] | Potency [9] | Potency [10] | Potency [11] | Potency [12] | Potency [13]

CCCCN(CC)c1nc(C)nc2c1c(C)cn2-c1c(C)cc(C)cc1C
inactive: Potency [1] | Potency [2] | Potency [14] | Potency [16]

O=C(/C=C/c1ccccc1)NCCO
inactive: Potency [1] | Potency [2] | Potency [3] | Potency [4] | Potency [5] | Potency [6] | Potency [7] | Potency [8] | Potency [9] | Potency [10] | Potency [11] | Potency [12] | Potency [13]

COc1cc2c3cc1Oc1cc(ccc1O)C[C@@H]1c4c(cc(OC)c(O)c4Oc4ccc(cc4)C[C@@H]3N(C)CC2)CC[N+]1(C)C
inactive: Potency [1] | Potency [2] | Potency [3] | Potency [4] | Potency [5] | Potency [6] | Potency [8] | Potency [9] | Potency [10] | Potency [11] | Potency [12] | Potency [13]

O=C(Nc1ccc(C(=O)O)c(O)c1)c1ccccc1
inactive: Potency [1] | Potency [2] | Potency [3] | Potency [4] | Potency [5] | Potency [6] | Potency [7] | Potency [8] | Potency [9] | Potency [10] | Potency [11] | Potency [12] | Potency [13]

O=C(Nc1ccc2c(c1)CCN(Cc1ncn[nH]1)C2)c1ccccc1-c1ccc(C(F)(F)F)cc1
inactive: Potency [1] | Potency [2] | Potency [14] | outcome [15] | Potency [16]

CCCCCCCCCCCC(=O)[O][Sn]([CH2]CCC)([CH2]CCC)[O]C(=O)CCCCCCCCCCC
inactive: Potency [1] | Potency [2] | Potency [3] | Potency [4] | Potency [5] | Potency [6] | Potency [7] | Potency [8] | Potency [9] | Potency [10] | Potency [11] | Potency [12] | Potency [13]

O=C(O)Cc1cccc(-c2cc(CCCCCCc3ccc(O[C@H]4O[C@H](CO)[C@@H](O)[C@H](O)[C@@H]4O)c(-c4cccc(CC(=O)O)c4)c3)ccc2O[C@H]2O[C@H](CO)[C@@H](O)[C@H](O)[C@@H]2O)c1
inactive: activity change, negative = cytotoxicity [1] 3.65% [at 0.354 µM] | activity change, negative = inhibition [2] -8.2% [at 0.593 µM] | activity change, negative = cytotoxic [3] 14.4% [at 0.594 µM] | activity change, negative = cytotoxic [4] 1% [at 0.597 µM] | activity change, negative = cytotoxic [5] 18.6% [at 0.597 µM] | activity change, negative = cytotoxic [6] 10.8% [at 0.597 µM] | activity change, negative = cytotoxic [7] -8.23% [at 0.597 µM] | activity change, negative = cytotoxic [8] 12.8% [at 0.745 µM] | activity change, negative = cytotoxic [9] 9.49% [at 0.597 µM] | activity change, negative = cytotoxic [10] 2.96% [at 0.597 µM] | activity change, negative = cytotoxic [11] 9.71% [at 0.597 µM] | activity change, negative = cytotoxic [12] -3.64% [at 0.741 µM] | activity change, negative = cytotoxic [13] 1.92% [at 0.597 µM]

c1ccc2sc(SN3CCOCC3)nc2c1
inactive: Potency [1] | Potency [2] | Potency [3] | Potency [4] | Potency [5] | Potency [6] | Potency [7] | Potency [8] | Potency [9] | Potency [10] | Potency [11] | Potency [12] | Potency [13]
